Results: paper PMC7819943, “Rice protein-binding microarrays: a tool to detect cis-acting elements near promoter regions in rice”
The full ranking holds about 68,000 sequences; the median of “fluorescence intensity (a.u.)” is about 9,100, and the highest 2% start at about 16,000. This is one part of a sample in which the highest values are shown more often than they occur.

These sequences were tested against OsWRKY34 (Oryza sativa, UniProt Q0JBA9 1-250) (assay: protein-binding microarray (RPBM); PBS, 2% BSA, 51.3 ng/ul salmon testes DNA, 50 uM zinc acetate, 200 nM TF, 25 C, 1 h; high values mean tight binding). Settings: protein: recombinant; tags: N-terminal polyhistidine and DsRed monomer fusion (pET32a); label: CyDye5-dUTP incorporated in the synthesized complementary strand; 3' TTTTT single-stranded linker to array surface; dsDNA, one strand shown.
Chain of OsWRKY34 (Q0JBA9 entry or part of it): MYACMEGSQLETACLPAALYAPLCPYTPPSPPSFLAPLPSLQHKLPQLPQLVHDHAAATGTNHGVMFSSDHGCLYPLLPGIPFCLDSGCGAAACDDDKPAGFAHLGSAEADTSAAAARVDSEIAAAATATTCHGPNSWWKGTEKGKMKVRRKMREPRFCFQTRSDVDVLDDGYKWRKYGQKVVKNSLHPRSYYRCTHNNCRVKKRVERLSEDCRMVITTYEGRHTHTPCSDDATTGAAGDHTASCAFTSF
Procedure, shortened: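 Binding signal here means per-feature fluorescence intensity in arbitrary units. The values were read on an Axon 4000B scanner after a custom Agilent array, double-stranded by primer extension with Cy5-dUTP, was incubated with 200 nM protein at 25 °C for 1 h in PBS with 2% BSA, salmon testes DNA and 50 µM zinc acetate, then washed. The proteins were transcription factors with an N-terminal polyhistidine tag and DsRed, expressed in E. coli BL21-CodonPlus and purified on Ni–NTA.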

Sequence | binding signal
ATCCCCAGCCTCCAATACCGGTCCCGTGCTTGTTTTTCTTCGGAGTCACCTAGTGCAG | 9470 fluorescence intensity (a.u.)
TAATACACTAGCCCCAATGTTTGTTTGCCTAATCTACTCTCGGAGTCACCTAGTGCAG | 9080 fluorescence intensity (a.u.)
TCCCGCTTCTCCTCCGTCGCTCTCCGCCGCCGCCGCCACCCGGAGTCACCTAGTGCAG | 10200 fluorescence intensity (a.u.)
GGCTTTTGGTTTCTTGGTGGTTGTGGATTTTTTTTTTTTGCGGAGTCACCTAGTGCAG | 12300 fluorescence intensity (a.u.)
GACCTGAAGTTCTCGTTGTGTTGGCCTGCGTTTTTATCTGCGGAGTCACCTAGTGCAG | 16800 fluorescence intensity (a.u.)
CTCCGGGGAATATCTATGGGTCTTGTGGGTGTAGGGAGGACGGAGTCACCTAGTGCAG | 8770 fluorescence intensity (a.u.)
GAGAGCTTTGCGGCGGGCATGCGGGTGGGGATTCACCGCGCGGAGTCACCTAGTGCAG | 10600 fluorescence intensity (a.u.)
CTACAGCCTCACACCGTCTCTCCTGCACCAGTTCCACGGACGGAGTCACCTAGTGCAG | 9510 fluorescence intensity (a.u.)
CAACACATCTCTTGCATTTTTTTTTCTTTGCATTCTCATTCGGAGTCACCTAGTGCAG | 8200 fluorescence intensity (a.u.)
GATGCCTGCCAATCTGCCATGCCATTATATCTGCAGTTCTCGGAGTCACCTAGTGCAG | 12000 fluorescence intensity (a.u.)
ATCACATCAACCTGTCATATACACACAACTTTTCAGTCATCGGAGTCACCTAGTGCAG | 8530 fluorescence intensity (a.u.)
TTATACTCCCTCCGTTTCGAAATGTTTGACGCCGTTGACTCGGAGTCACCTAGTGCAG | 11400 fluorescence intensity (a.u.)
CGTCCAGTCCGCTCCCTCCCTCATTCATTCGGTTCGGTAACGGAGTCACCTAGTGCAG | 8870 fluorescence intensity (a.u.)
CTCCATCGCTTCGCTCTTCGCCGGATCTAGCACCGACGGTCGGAGTCACCTAGTGCAG | 9000 fluorescence intensity (a.u.)
AGCCATCCGGCCGCGGCCCGTCACAGGTAACTAGTCATTTCGGAGTCACCTAGTGCAG | 9260 fluorescence intensity (a.u.)
AGAGGGAGTATTATGTTTATGCTTTTAATTTTTCACTTTGCGGAGTCACCTAGTGCAG | 9150 fluorescence intensity (a.u.)
CTGTAGTTGCCTTTGTTGGTCTTGGTTTTGCTGTTCTGGTCGGAGTCACCTAGTGCAG | 9910 fluorescence intensity (a.u.)
AATGTTTGACGCCGTTGACTTTTTTAAAAATGTTTGGCCGCGGAGTCACCTAGTGCAG | 29800 fluorescence intensity (a.u.)
TGGTGTTGTCGGTGTGTGGGTGGTGATATACTTTTTTTTTCGGAGTCACCTAGTGCAG | 11600 fluorescence intensity (a.u.)
CAGCCACCTCCTCCTCTTCTTCCCCAACTTTCTGCTTGATCGGAGTCACCTAGTGCAG | 9300 fluorescence intensity (a.u.)
ACATCTTATTTCCCTGGGTGGGGAGATTCTAGTTAAAATTCGGAGTCACCTAGTGCAG | 19000 fluorescence intensity (a.u.)
AATATAGTTGCTGATGCGCTGTCCAGGATGCCTGTTATACCGGAGTCACCTAGTGCAG | 9400 fluorescence intensity (a.u.)
TTGCAGTATCCCGGTTGCCCACCTTTCATGGTCCATCACCCGGAGTCACCTAGTGCAG | 8490 fluorescence intensity (a.u.)

Sequence | binding signal
CCCACCGCTCCTCCGCGCCACGCTTCCTCGCCGCGCGCGCCGGAGTCACCTAGTGCAG | 8390 fluorescence intensity (a.u.)
TCCACGTTCACTTATCAGCCCCAACGTCTTAGCTTCCGATCGGAGTCACCTAGTGCAG | 9260 fluorescence intensity (a.u.)
TTCTCCTATCTTCAACATTTGCTTTGTTACGTTTTTGACTCGGAGTCACCTAGTGCAG | 9560 fluorescence intensity (a.u.)
GAAGTTAGGGTTTGAGGGTTTGGTTCCGGAGGGTAGGGTCCGGAGTCACCTAGTGCAG | 9850 fluorescence intensity (a.u.)
TGCGTTTATTTATACCGTTGTCCTCGCGTACTGTTTTATTCGGAGTCACCTAGTGCAG | 19400 fluorescence intensity (a.u.)
TATGTGCTAAAAAGTCAACGGTGTCAAACATTTCGAAACGCGGAGTCACCTAGTGCAG | 14000 fluorescence intensity (a.u.)
GGGTTGGTCCGCGTTCTTGCCTCCTGGTTGGCCGATGTTTCGGAGTCACCTAGTGCAG | 15700 fluorescence intensity (a.u.)
ATTTTTTTTCTAGTCAAACTTTGTTAAGTTTGACCAAAATCGGAGTCACCTAGTGCAG | 9790 fluorescence intensity (a.u.)
CTACACACAAACTTCCAACTTTTCTGTCACATCGTTCCAACGGAGTCACCTAGTGCAG | 11900 fluorescence intensity (a.u.)
TGCAAAGTAGTAGTTGGGGATTTAATAGTGGCTTACAATACGGAGTCACCTAGTGCAG | 8620 fluorescence intensity (a.u.)
GCCGTATTTGTTTTTTTGGGATTTGGGGTTTGGATACTTGCGGAGTCACCTAGTGCAG | 18700 fluorescence intensity (a.u.)
TAGCTCGTCTACTCCTAGCTCTCTCGTCCAATCCGGCCGGCGGAGTCACCTAGTGCAG | 8680 fluorescence intensity (a.u.)
CTTTCTTTATTTCAAAAGTATGATACCGTTGACTTTTCACCGGAGTCACCTAGTGCAG | 24900 fluorescence intensity (a.u.)
ACTGTGATACATTCTACATAATTTATTCATTTATTTGCATCGGAGTCACCTAGTGCAG | 8900 fluorescence intensity (a.u.)
TTTTTCCGTGTGTGTCGTTTCGTTCTTGTTTGTTCGGGTCCGGAGTCACCTAGTGCAG | 12400 fluorescence intensity (a.u.)
TCCTATGCCTGCAGCCTGTATCAAAAAATTTTCACAATGTCGGAGTCACCTAGTGCAG | 8480 fluorescence intensity (a.u.)
ACTCTTATTGTCTTCACGTTGTCTTATCAGCCACGATCAACGGAGTCACCTAGTGCAG | 17900 fluorescence intensity (a.u.)
GGGGTGAACATTTCTTTCTTTCTGGTATTGTGGTTGAGGGCGGAGTCACCTAGTGCAG | 19300 fluorescence intensity (a.u.)
GTGGCAATGCAAACTCGTCTTGGAACCCACTGCTTTGCCTCGGAGTCACCTAGTGCAG | 8192 fluorescence intensity (a.u.)
AATTTTTTTTGGGGTTGCTGCTGTTTTTTTTGTGGAGGTTCGGAGTCACCTAGTGCAG | 9450 fluorescence intensity (a.u.)
TCTCTGGTGGCTCCCTGGCGCTCCTCTTCACTCCATCCTCCGGAGTCACCTAGTGCAG | 9090 fluorescence intensity (a.u.)
CTGCTCTTTCTTCTCTCTGCATTCCATTTCATTACTGCCTCGGAGTCACCTAGTGCAG | 11000 fluorescence intensity (a.u.)
